Where “and” joins values, the source holds several entries; their conditions need not be identical. Equal entries are not always repeated. Results filed as inconclusive are left out. Calls of active or inactive are those of the source. Unless noted, the call rests on the fitted dose curve; in most records, active means well fitted curve in the direction sought with a large enough effect in the repeat runs; inconclusive means weak or mixed curves; inactive means no such curve, though single readings can be large; an effect the other way counts as inactive or inconclusive.
Assays:
[1] = qHTS assay to identify small molecule agonists of H2AX - cell viability counter screen (AID 1224847; calls by dose curve;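 further: wild-type CHO-K1 cells; top concentration of the series differs between compounds; nearly all actives have a fitted effect of over 30% in size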)
In short: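 After overnight plating of 1000 CHO-K1 cells per well, a 15-concentration compound series was applied for 3 hr at 37C. Luminescence from CellTiter-Glo, read following 30 min at room temperature, reflected cell viability.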

[2] = qHTS RealTime-Glo MT Cell Viability Assay in HepG2 cells - 24 hour (AID 1224867); further: nearly all actives have a fitted effect of over 50% in size
In short: (§1)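 HepG2 suspension premixed with RealTime-Glo reagents is plated at 600 cells per well and left 5 h at 37 C/5% CO2. Compounds in DMSO then go in, and bioluminescence reflecting viable cell number is recorded over 40 h.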

[3] = qHTS RealTime-Glo MT Cell Viability Assay in HEK293 cells - 32 hour (AID 1224868); further: top concentration of the series differs between compounds; nearly all actives have a fitted effect of over 50% in size
In short: (§2)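 Reads taken at 0, 8, 16, 24, 32 and 40 h from the same wells. HEK293 cells (600/well) carried RealTime-Glo reagents from seeding, with compound added after a 5 h settle at 37 C.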

[4] = A CellTox Green Cytotoxicity Assay to monitor cytotoxicity in HEK293 cells - 0 hour (AID 1224869); further: nearly all actives have a fitted effect of over 50% in size
In short: (§3)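 HEK293 cells, 600/well, were preincubated 5 hours and then exposed to compounds at 37 C for up to 40 hours. A cell-impermeant cyanine dye staining dead-cell DNA was read by fluorescence at 0, 8, 16, 24, 32 and 40 h time points.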

[5] = A CellTox Green Cytotoxicity Assay to monitor cytotoxicity in HEK293 cells - 40 hour (AID 1224871); further: nearly all actives have a fitted effect of over 45% in size
In short: as §3

[6] = qHTS RealTime-Glo MT Cell Viability Assay in HEK293 cells - 16 hour (AID 1224872); further: top concentration of the series differs between compounds; nearly all actives have a fitted effect of over 50% in size
In short: as §2

[7] = qHTS RealTime-Glo MT Cell Viability Assay in HEK293 cells - 40 hour (AID 1224874); settings: RealTime-Glo luminescence; max response: active compounds read low; further: nearly all actives have a fitted effect of over 50% in size
In short: (§4)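 600 cells/well were plated with the nonlytic NanoLuc/prosubstrate reagent, pre-incubated 5 h, then given 23 nL of compound in DMSO. Incubation at 37 C for 40 h, with luminescence from viable-cell-reduced substrate read repeatedly from 0 h.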

[8] = A CellTox Green Cytotoxicity Assay to monitor cytotoxicity in HEK293 cells - 24 hour (AID 1224875); further: series mostly up to about 77 µM; nearly all actives have a fitted effect of over 45% in size
In short: as §3

[9] = A CellTox Green Cytotoxicity Assay to monitor cytotoxicity in HepG2 cells - 16 hour (AID 1224876); further: nearly all actives have a fitted effect of over 45% in size
In short: (§5)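 HepG2 cells, 600/well, preincubated 5 h with CellTox Green dye, then exposed to Tox21 compounds in DMSO at 37 C for up to 40 h. Dead-cell DNA fluorescence read at the indicated time point.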

[10] = qHTS RealTime-Glo MT Cell Viability Assay in HepG2 cells - 32 hour (AID 1224877); further: nearly all actives have a fitted effect of over 55% in size
In short: as §1

[11] = A CellTox Green Cytotoxicity Assay to monitor cytotoxicity in HepG2 cells - 24 hour (AID 1224878); further: nearly all actives have a fitted effect of over 45% in size
In short: as §5

[12] = A CellTox Green Cytotoxicity Assay to monitor cytotoxicity in HepG2 cells - 40 hour (AID 1224879); further: nearly all actives have a fitted effect of over 40% in size
In short: as §5

[13] = qHTS RealTime-Glo MT Cell Viability Assay in HEK293 cells - 0 hour (AID 1224880)
In short: as §4

[14] = A CellTox Green Cytotoxicity Assay to monitor cytotoxicity in HEK293 cells - 32 hour (AID 1224881); further: nearly all actives have a fitted effect of over 40% in size
In short: as §3

[15] = A CellTox Green Cytotoxicity Assay to monitor cytotoxicity in HepG2 cells - 0 hour (AID 1224882); further: nearly all actives have a fitted effect of over 35% in size
In short: as §5

[16] = A CellTox Green Cytotoxicity Assay to monitor cytotoxicity in HepG2 cells - 32 hour (AID 1224883); further: nearly all actives have a fitted effect of over 50% in size
In short: as §5

[17] = A CellTox Green Cytotoxicity Assay to monitor cytotoxicity in HEK293 cells - 8 hour (AID 1224884); further: nearly all actives have a fitted effect of over 35% in size
In short: as §3

[18] = qHTS RealTime-Glo MT Cell Viability Assay in HepG2 cells - 40 hour (AID 1224870); further: nearly all actives have a fitted effect of over 50% in size
In short: (§6)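 HepG2 cells (600/well) mixed with RealTime-Glo MT reagent, settled 5 h at 37 C/5% CO2 before compound addition. Nonlytic NanoLuc luminescence from viable-cell prosubstrate reduction read repeatedly during 40 h treatment at 37 C.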

[19] = qHTS RealTime-Glo MT Cell Viability Assay in HepG2 cells - 8 hour (AID 1224873); further: nearly all actives have a fitted effect of over 55% in size
In short: as §6
On the % scale 0 is the no-effect control and ±100 the full control effect.

CCCCCCCCCCCCOCCO
inactive: Potency [1] | outcome [2] | Potency [3] | outcome [4] | Potency [5] | Potency [6] | max response [7] -14.2% and -3.69% | Potency [8] | Potency [9] | outcome [10] | Potency [11] | Potency [12] | Potency [13] | Potency [14] | outcome [15] | Potency [16] | outcome [17]

C=C(C)C(=O)OCCOCCOCCOC(=O)C(=C)C
inactive: Potency [1] | outcome [2] | Potency [3] | outcome [4] | outcome [18] | Potency [5] | Potency [6] | Potency [8] | Potency [9] | outcome [10] | Potency [11] | Potency [12] | Potency [13] | outcome [15] | Potency [16] | outcome [17]

CCCCN(CCCC)CCCC
inactive: Potency [1] | outcome [2] | Potency [3] | outcome [4] | Potency [5] | Potency [6] | Potency [8] | Potency [9] | outcome [10] | Potency [11] | Potency [12] | Potency [13] | outcome [15] | Potency [16] | outcome [17]

CC(=O)c1ccccc1
inactive: Potency [1] | outcome [2] | Potency [3] | outcome [4] | outcome [18] | Potency [5] | Potency [6] | Potency [8] | Potency [9] | outcome [10] | Potency [11] | Potency [12] | Potency [13] | Potency [14] | outcome [15] | Potency [16] | outcome [17]

O=C(OCCOCCOC(=O)c1ccccc1)c1ccccc1
inactive: Potency [1] | outcome [2] | outcome [4] | Potency [5] | outcome [19] | max response [7] -18.1% | Potency [8] | outcome [10] | Potency [11] | Potency [12] | Potency [13] | outcome [15] | Potency [16] | outcome [17]

CCc1ccc(CCOc2ccc(CC3SC(=O)NC3=O)cc2)nc1 (centres undefined)
inactive: Potency [1] | outcome [2] | Potency [3] | outcome [4] | outcome [18] | Potency [5] | outcome [19] | max response [7] -19% | Potency [8] | Potency [9] | outcome [10] | Potency [11] | Potency [12] | Potency [13] | Potency [14] | outcome [15] | Potency [16] | outcome [17]

C#CCN(C)Cc1ccccc1
inactive: Potency [1] | outcome [2] | Potency [3] | outcome [4] | Potency [5] | Potency [6] | max response [7] -0.876% and -0.317% | Potency [8] | Potency [9] | outcome [10] | Potency [11] | Potency [12] | Potency [13] | outcome [15] | Potency [16] | outcome [17]

c1ccc(OCCOc2ccccc2)cc1
inactive: Potency [1] | outcome [2] | Potency [3] | outcome [4] | Potency [5] | Potency [6] | max response [7] -0.0252% and -0.384% | Potency [8] | outcome [10] | Potency [11] | Potency [12] | Potency [13] | Potency [14] | outcome [15] | Potency [16] | outcome [17]

CC(C)(C)[C@@H](O)[C@@H](Cc1ccc(Cl)cc1)n1cncn1
inactive: Potency [1] | outcome [2] | outcome [4] | outcome [18] | Potency [5] | Potency [6] | Potency [8] | outcome [10] | Potency [11] | Potency [12] | Potency [13] | Potency [14] | outcome [15] | Potency [16] | outcome [17]

O=c1[nH]c(=O)n([C@H]2CCCO2)cc1F
inactive: Potency [1] | outcome [2] | Potency [3] | outcome [4] | Potency [5] | Potency [6] | outcome [19] | max response [7] -9.43% and 1.8% | Potency [8] | Potency [9] | outcome [10] | Potency [11] | Potency [12] | Potency [13] | Potency [14] | outcome [15] | Potency [16] | outcome [17]

CN(C)CCC(c1ccc(Cl)cc1)c1ccccn1 (centres undefined)
inactive: Potency [1] | outcome [2] | Potency [3] | outcome [4] | Potency [5] | Potency [6] | outcome [19] | Potency [8] | Potency [9] | outcome [10] | Potency [11] | Potency [12] | Potency [13] | outcome [15] | Potency [16] | outcome [17]

CC(=O)Nc1ccccc1
inactive: Potency [1] | outcome [2] | Potency [3] | outcome [4] | Potency [5] | Potency [6] | max response [7] 12.1% and 6.06% | Potency [8] | outcome [10] | Potency [11] | Potency [12] | Potency [13] | Potency [14] | outcome [15] | Potency [16] | outcome [17]

CCCCC(CC)CO (centres undefined)
inactive: Potency [1] | outcome [2] | Potency [3] | outcome [4] | outcome [18] | Potency [5] | Potency [6] | Potency [8] | Potency [9] | outcome [10] | Potency [11] | Potency [12] | Potency [13] | Potency [14] | outcome [15] | Potency [16] | outcome [17]

O=S1(=O)CC=CC1
inactive: Potency [1] | outcome [2] | Potency [3] | outcome [4] | Potency [5] | Potency [6] | outcome [19] | max response [7] -4.83% and 3.43% | Potency [8] | Potency [9] | outcome [10] | Potency [11] | Potency [12] | Potency [13] | Potency [14] | outcome [15] | Potency [16] | outcome [17]

Reference: PubChem BioAssay (Tox21)
